# Most compounds without a hit are left out; they make up all but 28% or so of the library.
# CYP2C9 inh = human CYP2C9 inhibition; inhibition, % at 5 µM; CYP2C9 Supersomes, luciferin-H conversion, luminescence; P11712; hit rate 20% among 96,000;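 active means blocking of liver enzyme CYP2C9 beyond about 50% at 5 µM, limit read from the data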
# Target sequence (P11712 whole entry, looked up): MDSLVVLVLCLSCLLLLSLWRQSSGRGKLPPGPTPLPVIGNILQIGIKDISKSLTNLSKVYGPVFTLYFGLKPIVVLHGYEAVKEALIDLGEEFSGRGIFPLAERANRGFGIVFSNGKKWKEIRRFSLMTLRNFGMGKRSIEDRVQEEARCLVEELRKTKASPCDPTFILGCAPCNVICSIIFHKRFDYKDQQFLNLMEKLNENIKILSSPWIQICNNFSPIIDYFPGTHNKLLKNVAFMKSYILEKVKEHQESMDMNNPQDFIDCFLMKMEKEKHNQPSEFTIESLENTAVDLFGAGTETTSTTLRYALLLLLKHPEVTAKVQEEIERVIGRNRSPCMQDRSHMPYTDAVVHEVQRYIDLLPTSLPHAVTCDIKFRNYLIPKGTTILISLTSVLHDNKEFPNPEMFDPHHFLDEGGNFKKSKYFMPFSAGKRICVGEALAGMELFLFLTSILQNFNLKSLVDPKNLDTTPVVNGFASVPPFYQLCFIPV
# CYP2C19 activ = cytochrome P450 2C19 (human) activation; P33261; recombinant CYP2C19, luciferin-H EGE luminescence; hits give high values; 0 = fully inhibited enzyme, 1 = untreated enzyme; activation factor at 5 µM; 96,000 tested, under 10 active; AID 1025;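 active means activation factor of at least 2 at 5 µM in the primary screen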;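 further: 0 = wells with 2.5 mM tranylcypromine and 1 = vehicle-only wells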
# Mac1 fbg inh = CD11b/CD18-fibrinogen binding inhibition; K562 CD11b/CD18 adhesion to fibrinogen, ATPlite luminescence; Mn2+ added to activate the integrin; inhibition, % at 10 µM; hit rate 0.54% among 93,000; AID 1497;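 active means primary inhibition of 50% or more at 10 µM, then 40% or more on retest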
# CYP2C19 inhib = blocks human cytochrome P450 2C19; P33261; CYP2C19 Supersomes, luciferin-H EGE luminescence, 30 min; inhibition, % at 5 µM; hit rate 21% among 96,000; AID 778;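 active means CYP2C19 inhibition above a set limit at 5 µM in the primary screen, cut at about 50% in these data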;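 further: plate controls were negative control wells for no effect and 2.5 mM tranylcypromine positive control for full effect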
# CD11b adhes enh = CD11b/CD18-fibrinogen binding enhancement; P05107+P11215; activation, % at 10 µM; K562 CD11b/CD18 adhesion to fibrinogen, ATPlite luminescence; hit rate 0.07% among 93,000;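 active means 10 µM primary screen giving 50% or more activity, confirmed by 40% or more on retest at that dose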
# CYP2C9 activ = CYP2C9 (human) activation; P11712; recombinant CYP2C9, luciferin-H conversion, luminescence; hits give high values; factor 1 = untreated enzyme, 0 = blocked; activation factor at 5 µM; hit rate 1.4% among 96,000; AID 1024;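 active means activation factor of 2 or more for CYP2C9 at a 5 µM dose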;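 further: 0 = sulfaphenazole-blocked wells and 1 = vehicle-only wells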
# * marks the source's active call; other numbers are inactive results; / = not tested or not shown.
SMILES,CYP2C9 inh,CYP2C19 activ,Mac1 fbg inh,CYP2C19 inhib,CD11b adhes enh,CYP2C9 activ
COC(=O)CSc1nc(SCc2ccccc2Cl)nc2c1CCCC2,69.2*,0.5,-31.1,49.6,2.4,0.3
COc1cccc(CNn2cnnc2)c1OCc1ccccc1F,30.4,0.2,-18.0,75.5*,2.7,0.7
CC(C)(C)n1nnnc1C(c1ccccc1)N1CCc2ccccc2C1 (stereo not drawn),36.5,0.5,/,53.7*,/,0.6
Cc1ccc2occ(CN3CCN(c4ccccc4)CC3)c(=O)c2c1,21.3,0.2,-1.1,81.8*,10.1,0.8
OCCCc1nc2n(n1)C(c1cccs1)C=C(c1ccccc1)N2 (stereo not drawn),96.2*,0.4,0.2,58.1*,-1.9,0
O=C(CSCc1ccc(Cl)cc1)Nc1ccc(S(=O)(=O)N2CCCCCC2)cc1,/,/,58.9,/,-4.4,/
O=C(Cc1ccccc1)N1CCCC1c1ccccc1 (stereo not drawn),22.2,0.2,3.9,79.2*,-4.4,0.8
CC(=O)c1ccc(Nc2ncnc3c2oc2ccccc23)cc1,41.8,0.9,-3.4,12.1,3.7,0.6
CN(CC(=O)N1CCCCCC1)S(=O)(=O)c1cccc2cccnc12,-225.9,0.8,-3.5,16.5,4.1,3.3*
O=C(OCN1C(=O)c2ccccc2C1=O)c1ccccc1,-61.1,0.3,-4.6,68.1*,0.7,1.6
CCCc1nnc(NC(=O)CCC(=O)N2CCN(C3c4ccccc4-c4ccccc43)CC2)s1,/,/,-0.4,/,0.6,/
CCOc1ccc(-c2nnc(-c3snc(-c4ccc(F)cc4)c3N=CN(C)C)o2)cc1,-7.7,1.1,-12.4,-6.3,34.1,1.1
Cn1c(=O)c2cc(NC(=O)c3ccccc3Cl)c(=O)oc2n(C)c1=O,18.1,1,-8.4,-0.6,0.4,0.8
Cc1cc(C)nc(NC(=O)CSc2nc3ccccc3o2)n1,19.4,0.4,-40.6,63.4*,-3.3,0.8
CCOC(=O)CCSc1nc(C)c2cc(C)ccc2n1,57.6*,0.2,15.3,78.4*,-1.5,0.4
CCOC(=O)c1c(-c2cccs2)csc1NC(=O)CN(CC)CC,75.4*,0.6,/,38.2,/,0.2
C/C(=N\NC(=O)c1cccc(F)c1)c1ccc(Br)s1,-1.2,0.9,/,8.5,/,1
COc1cc(C)c(C(C)C)cc1S(=O)(=O)N1CCOCC1,-99.3,0.7,-1.5,33.5,1.4,2*
Cc1cc(N2CCC(C(=O)NCC3CC3)CC2)nc(-c2ccccc2)n1,61.5*,0.3,-9.8,72.9*,7.4,0.4
CCc1cccc(NC(=O)CSCc2cc(=O)[nH][nH]2)c1,5.1,0.3,1.1,74.9*,1.6,0.9
C=CCn1c(SCc2ccc(C#N)cc2)nnc1-c1cccc(Cl)c1,63.5*,0,/,97.2*,/,0.4
O=S(=O)(Nc1ccc2c(c1)nc1n2CCN(Cc2ccccc2)C1)c1ccc(Cl)cc1,97.9*,0.1,13.4,87.9*,29.5,0
O=C(Nc1cccc(NC(=O)c2ccc(-c3ccc(Br)cc3)o2)c1)c1ccccc1,-7.6,1.2,0.4,-17.6,-4.1,1.1
C=CCOc1ccc(C2NC(=O)NC(C)=C2C(=O)OC)cc1 (stereo not drawn),39.3,0.6,-37.7,44.0,3.2,0.6
CCN(CC)CC#CCC(C)(c1ccccc1)c1ccccc1,71.6*,0.1,/,93.6*,/,0.3
SMILES,CYP2C9 inh,CYP2C19 activ,Mac1 fbg inh,CYP2C19 inhib,CD11b adhes enh,CYP2C9 activ
O=C(c1ccco1)N1CCN(C(=O)C2CCN(S(=O)(=O)Cc3ccccc3)CC2)CC1,13.3,0.9,-2.6,13.8,-1.7,0.9
COc1cccc(OC)c1C(=O)Nc1ccc(N2CCN(S(C)(=O)=O)CC2)cc1,-9.1,0.8,-8.9,23.0,-7.9,1.1
CC1(C)SC(=S)N(Cc2ccc3c(c2)OCO3)C1N(O)C(=O)NC1CCCCC1 (stereo not drawn),71.8*,0.6,17.7,42.0,0.6,0.3
COc1ccc(OC/C(O)=C(\C#N)c2nc3ccccc3[nH]2)cc1,-12.0,1.1,6.1,-14.4,15.5,1.1
Cc1[nH]nc2c1C(c1ccccn1)N(c1ccc(Br)cc1)C2=O (stereo not drawn),-18.5,1,-3.6,1.0,0.2,1.2
COc1ccc(-c2nc(CSCC(=O)N3CCN(c4cccc(C)c4)C(C)C3)c(C)o2)cc1OC (stereo not drawn),37.2,0.3,5.3,73.1*,-1.3,0.6
Cc1csc(NC(=O)CCS(=O)(=O)c2ccc(Br)cc2)n1,85.3*,0.6,-15.5,41.5,-0.7,0.1
COC(=O)c1cn(C(=O)c2cccs2)c2ccccc12,59.3*,0.6,-0.7,41.2,-0.7,0.4
Cc1cc(C)c(C)c(OCCCCn2cnc3ccccc3c2=O)c1,-16.8,0.8,10.3,15.2,-3.4,1.2
COC(=O)Nc1ccc(C)c2nsnc12,1.6,1,1.3,-3.8,-4.9,1
Cc1noc(C)c1CSc1nnc2scc(-c3ccccc3)n12,8.8,0.9,-22.9,10.0,-3.4,0.9
CCc1ccc(OCC(=O)NC(NC(=S)Nc2ccccc2C)C(Cl)(Cl)Cl)cc1 (stereo not drawn),/,/,6.2,/,-0.9,/
O=C(NCc1cccc(C(F)(F)F)c1)C1CCN(c2ncccn2)CC1,67.3*,0.8,-8.6,16.2,-1.1,0.3
CN1CCN(C(=O)C2CCN(S(=O)(=O)c3cnc[nH]3)CC2)CC1,-19.9,1.1,2.0,-11.7,-0.5,1.2
COc1ccc(-c2noc(CCC(=O)N(C)c3cccc(C)c3)n2)cc1,83.3*,0.1,-19.6,89.3*,0.3,0.2
CCOC(=O)c1c(-c2cccs2)csc1NC(=O)CC(C)C,9.7,0.9,6.9,14.6,-4.2,0.9
CSc1nc2ccc(NC(=O)C3CC(=O)N(Cc4ccccc4)C3)cc2s1 (stereo not drawn),33.2,0.8,-9.5,15.9,2.0,0.7
Cc1cccc(C)c1NC(=S)Nc1ccccc1C(=O)NCc1ccco1,/,/,2.9,/,-3.8,/
CCOC(=O)c1cnc2cc(C)nn2c1-c1ccccc1,10.6,1,/,2.1,/,0.9
N/C(=N\OC(=O)Cc1ccc(Cl)cc1)c1cccnc1,-11.7,1,-10.1,-3.9,-0.2,1.1
COC(=O)c1ccc(NC(=O)c2ccc(N(C)S(C)(=O)=O)cc2)cc1,5.0,1,16.3,1.4,-1.7,0.9
Cc1n[nH]c(=O)n1-c1cccc(C(F)(F)F)c1,1.3,1.1,/,-6.6,/,1
